High-throughput results: PubChem, NMMLSC
Rac1 mut GTP – GTP binding modulators of activated mutant Rac1, primary screen, biochemical, bead-based flow cytometry, multiplex, fluorescent GTP. Ras-related C3 botulinum toxin substrate 1 (Homo sapiens), P63000. GST-Rac1 activated beads; actives lie on both sides; 100% means binding = to untreated wells. percent activity (GTP binding), % at 10 µM. hit rate 0.11% among 190,000. AID 764, 2007;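 active = GTP binding at least 20 percentage points away from the 100% baseline, in either direction, so actives lie on both sides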
Cdc42 wt GTP – modulators of GTP binding to wildtype Cdc42, primary screen, biochemical, multiplex bead flow cytometry, Bodipy-GTP; hit rate 0.2% among 190,000; AID 761, 2007; Cell division control protein 42 homolog (Homo sapiens), P60953; GST-Cdc42 beads; actives lie on both sides; percent activity (GTP binding), % at 10 µM;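 active = percent activity GTP binding at least 20 points away from the 100% baseline, either down as inhibitor or up as activator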;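 also: median bead fluorescence of bound Bodipy-FL-GTP at 100 nM; 0% = excess unlabeled GTP control and 100% = no compound control; below 100% means less GTP binding so inhibitor and above means activator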
Target sequence (P60953 whole entry, looked up): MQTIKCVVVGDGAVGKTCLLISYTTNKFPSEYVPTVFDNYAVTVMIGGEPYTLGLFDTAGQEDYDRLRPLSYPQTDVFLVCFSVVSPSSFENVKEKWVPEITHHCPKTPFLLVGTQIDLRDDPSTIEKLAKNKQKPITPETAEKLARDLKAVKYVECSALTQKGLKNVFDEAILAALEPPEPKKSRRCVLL
Rab2 wt GTP – modulators of GTP binding to Rab2A wildtype, primary screen, biochemical, dog, bead-based flow cytometry, multiplex | Ras-related protein Rab-2A (Canis lupus familiaris), P61105 | GST-Rab2 wt beads, Bodipy-GTP binding | GTP binding activity, % at 10 µM | hit rate 0.19% among 190,000;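 active = GTP binding activity at least 20 points away from 100%, either lowered or raised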;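 also: 0% = beads with excess unlabeled GTP and 100% = no-compound control corrected for plate trend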
HRas wt GTP bind – modulators of GTP binding to HRas wildtype, primary screen, biochemical, bead-based flow cytometry, multiplex | GTP binding activity, % at 10 µM | AID 759, 2007 | hit rate 0.14% among 190,000 | GST-Ras wt beads, Bodipy-FL-GTP binding; actives lie on both sides;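 active = GTP binding activity at least 20% away from the 100% baseline, either lowered as inhibitor or raised as activator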;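 also: 0% = unlabeled GTP competition control and 100% = no-compound control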
Target sequence (P01112 whole entry, looked up): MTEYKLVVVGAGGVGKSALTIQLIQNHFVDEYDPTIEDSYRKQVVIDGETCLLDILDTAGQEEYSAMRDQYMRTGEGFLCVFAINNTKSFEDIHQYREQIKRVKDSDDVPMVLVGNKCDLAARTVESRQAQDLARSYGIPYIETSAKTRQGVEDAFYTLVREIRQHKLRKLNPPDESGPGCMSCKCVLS
Rab7 wt GTP bind – modulators of GTP binding to Rab7, primary screen, biochemical, wildtype, multiplex bead flow cytometry; GST-Rab7 beads, fluorescent GTP binding; actives lie on both sides; untreated = 100%, excess cold GTP = 0%; GTP binding activity (percent of control), % at 10 µM; hit rate 0.055% among 190,000;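 active = fluorescent GTP binding to Rab7 beads changed by at least 20 points from the 100% baseline, either direction, mostly lower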;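 also: median green fluorescence of bound Bodipy-FL-GTP per Rab7 bead population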
Rac1 wt modul – wildtype Rac1 GTP binding modulators, primary screen, biochemical, GST-Rac1 beads, flow cytometry, multiplex | GTP binding activity (% of control), % at 10 µM | hit rate 0.27% among 190,000 | fluorescent GTP binding; actives lie on both sides; 0 = cold GTP competed, 100 = untreated;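 active = GTP binding activity at least 20 points away from the 100% control level, either lower or higher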
Active calls of the source: *; [ ] = dose if it differs, or a comment. Only some compounds are listed: those with a hit (about 0.37% of all), similar ones and a draw of the others.

What do the screens show for `CCOC(=O)c1sc(NC(=O)CSc2nnc(Cc3ccccc3)o2)c(C#N)c1C`?
Rac1 mut GTP: 76.0*; Cdc42 wt GTP: 85.0; Rab2 wt GTP: 78.0*; HRas wt GTP bind: 83.0; Rab7 wt GTP bind: 83.0; Rac1 wt modul: 81.0

Results for Nc1c(C(=O)C2CC2)sc2nc(-c3cccs3)cc(C(F)(F)F)c12 ?
Rac1 mut GTP: 103.0; Cdc42 wt GTP: 109.0; Rab2 wt GTP: 117.0; HRas wt GTP bind: 110.0; Rab7 wt GTP bind: 116.0; Rac1 wt modul: 120.0*[activator]

How did COc1cc(/C=C/c2ccc3cccc([N+](=O)[O-])c3n2)ccc1OCC(=O)O do in these assays?
Rac1 mut GTP: 85.0; Cdc42 wt GTP: 70.0*; Rab2 wt GTP: 69.0*; HRas wt GTP bind: 72.0*; Rab7 wt GTP bind: 95.0; Rac1 wt modul: 80.0

What do the screens show for `Cc1nn(C)c(C)c1Nc1ccc(N2C(=O)C3C4C=CC(C4)C3C2=O)cc1[N+](=O)[O-]` (stereo unspecified)?
Rac1 mut GTP: 94.0; Cdc42 wt GTP: 94.0; Rab2 wt GTP: 92.0; HRas wt GTP bind: 95.0; Rab7 wt GTP bind: 92.0; Rac1 wt modul: 94.0

Results for COc1ccccc1NC(=O)CN(c1ccc(C)cc1)S(=O)(=O)c1c(C)n[nH]c1C ?
Rac1 mut GTP: 99.0; Cdc42 wt GTP: 98.0; Rab2 wt GTP: 98.0; HRas wt GTP bind: 99.0; Rab7 wt GTP bind: 94.0; Rac1 wt modul: 103.0

How did O=C(c1nnsc1S(=O)(=O)c1ccc(Cl)cc1)N1CCOCC1 do in these assays?
Rac1 mut GTP: 120.0*[activator]; Cdc42 wt GTP: 105.0; Rab2 wt GTP: 106.0; HRas wt GTP bind: 102.0; Rab7 wt GTP bind: 107.0; Rac1 wt modul: 106.0

What do the screens show for `COc1ccc(-n2c(=S)[nH]c3c(oc4ccccc43)c2=O)cc1`?
Rac1 mut GTP: 98.0; Cdc42 wt GTP: 96.0; Rab2 wt GTP: 94.0; HRas wt GTP bind: 99.0; Rab7 wt GTP bind: 98.0; Rac1 wt modul: 111.0

How did CC(C)=C1C2CCC1C1C(=O)N(c3nc(-c4ccc(C(C)C)cc4)c(C)s3)C(=O)C21 (stereo unspecified) do in these assays?
Rac1 mut GTP: 95.0; Cdc42 wt GTP: 98.0; Rab2 wt GTP: 96.0; HRas wt GTP bind: 98.0; Rab7 wt GTP bind: 96.0; Rac1 wt modul: 97.0

What do the screens show for `Cc1cc(C)c(C)c(C(=O)c2ccccc2C(=O)O)c1C`?
Rac1 mut GTP: 129.0*[activator]; Cdc42 wt GTP: 132.0*[activator]; Rab2 wt GTP: 123.0*[activator]; HRas wt GTP bind: 120.0*[activator]; Rab7 wt GTP bind: 119.0; Rac1 wt modul: 150.0*[activator]

How did Cc1nc2ccc(NC(=O)N(C(C)C)C(C)C)cc2s1 do in these assays?
Rac1 mut GTP: 100.0; Cdc42 wt GTP: 104.0; Rab2 wt GTP: 99.0; HRas wt GTP bind: 99.0; Rab7 wt GTP bind: 98.0; Rac1 wt modul: 103.0

Results for CCC(/C=C1\Sc2ccc(OC)cc2N1CCO)=C\c1sc2ccc(OC)cc2[n+]1CCO ?
Rac1 mut GTP: 89.0; Cdc42 wt GTP: 82.0; Rab2 wt GTP: 80.0; HRas wt GTP bind: 78.0*; Rab7 wt GTP bind: 90.0; Rac1 wt modul: 87.0

How did CC(C)(C)C(=O)OCC1OC(n2cnc(C(N)=O)n2)C(O)C1O (stereo unspecified) do in these assays?
Rac1 mut GTP: 103.0; Cdc42 wt GTP: 119.0; Rab2 wt GTP: 114.0; HRas wt GTP bind: 110.0; Rab7 wt GTP bind: 104.0; Rac1 wt modul: 120.0*[activator]

Results for COC(=O)c1ncn(C2OC(COC(C)=O)C(OC(C)=O)C2OC(C)=O)n1 (stereo unspecified) ?
Rac1 mut GTP: 100.0; Cdc42 wt GTP: 98.0; Rab2 wt GTP: 98.0; HRas wt GTP bind: 102.0; Rab7 wt GTP bind: 101.0; Rac1 wt modul: 104.0

How did O=C(c1ccc2c(=O)n(-c3ccccc3)c(=O)[nH]c2c1)N1CCN(c2ccc(F)cc2)CC1 do in these assays?
Rac1 mut GTP: 101.0; Cdc42 wt GTP: 106.0; Rab2 wt GTP: 105.0; HRas wt GTP bind: 105.0; Rab7 wt GTP bind: 107.0; Rac1 wt modul: 110.0

What do the screens show for `O=C(NCCc1ccc2c(c1)OCCO2)c1ccc([N+](=O)[O-])cc1Cl`?
Rac1 mut GTP: 92.0; Cdc42 wt GTP: 90.0; Rab2 wt GTP: 92.0; HRas wt GTP bind: 93.0; Rab7 wt GTP bind: 100.0; Rac1 wt modul: 96.0

How did CCC(C)OC(=O)C1=C(C)OC23OC(N)=C(C#N)C12C(=O)c1ccccc13 (stereo unspecified) do in these assays?
Rac1 mut GTP: 97.0; Cdc42 wt GTP: 102.0; Rab2 wt GTP: 100.0; HRas wt GTP bind: 103.0; Rab7 wt GTP bind: 99.0; Rac1 wt modul: 102.0

What do the screens show for `O=C(O)c1cccc(NC(=S)N/N=C/c2ccccc2OCc2ccc(Br)cc2)c1`?
Rac1 mut GTP: 94.0; Cdc42 wt GTP: 89.0; Rab2 wt GTP: 93.0; HRas wt GTP bind: 97.0; Rab7 wt GTP bind: 98.0; Rac1 wt modul: 94.0

Results for CCOC(=O)c1c2c3c(cccc3[nH]c1=O)C(=O)c1ccccc1-2 ?
Rac1 mut GTP: 80.0; Cdc42 wt GTP: 63.0*; Rab2 wt GTP: 65.0*; HRas wt GTP bind: 66.0*; Rab7 wt GTP bind: 84.0; Rac1 wt modul: 76.0*

What do the screens show for `CNC(=O)C(C)NS(=O)(=O)c1ccc(F)cc1` (stereo unspecified)?
Rac1 mut GTP: 36.0*; Cdc42 wt GTP: 37.0*; Rab2 wt GTP: 36.0*; HRas wt GTP bind: 40.0*; Rab7 wt GTP bind: 27.0*; Rac1 wt modul: 34.0*

How did CCCCNC(=O)c1cc([N+](=O)[O-])[nH]n1 do in these assays?
Rac1 mut GTP: 108.0; Cdc42 wt GTP: 108.0; Rab2 wt GTP: 104.0; HRas wt GTP bind: 106.0; Rab7 wt GTP bind: 104.0; Rac1 wt modul: 127.0*[activator]

Results for CCC(O)CNc1nc(SC)nc2sc3c(c12)CCN(C)C3 (stereo unspecified) ?
Rac1 mut GTP: 98.0; Cdc42 wt GTP: 103.0; Rab2 wt GTP: 97.0; HRas wt GTP bind: 97.0; Rab7 wt GTP bind: 96.0; Rac1 wt modul: 103.0

How did COC(=O)/C=C/C(=O)Nc1cccnc1 do in these assays?
Rac1 mut GTP: 99.0; Cdc42 wt GTP: 101.0; Rab2 wt GTP: 101.0; HRas wt GTP bind: 99.0; Rab7 wt GTP bind: 96.0; Rac1 wt modul: 103.0

How did Cc1nn(CCCC(=O)O)c(C)c1[N+](=O)[O-] do in these assays?
Rac1 mut GTP: 96.0; Cdc42 wt GTP: 95.0; Rab2 wt GTP: 97.0; HRas wt GTP bind: 95.0; Rab7 wt GTP bind: 98.0; Rac1 wt modul: 101.0

Results for Cc1ccc(-n2cc(CNC(C)Cn3cncn3)c(-c3ccc(F)cc3)n2)cc1 (stereo unspecified) ?
Rac1 mut GTP: 96.0; Cdc42 wt GTP: 98.0; Rab2 wt GTP: 101.0; HRas wt GTP bind: 99.0; Rab7 wt GTP bind: 100.0; Rac1 wt modul: 100.0

How did CCOC(=O)Cc1cnc(N)s1 do in these assays?
Rac1 mut GTP: 94.0; Cdc42 wt GTP: 94.0; Rab2 wt GTP: 102.0; HRas wt GTP bind: 94.0; Rab7 wt GTP bind: 96.0; Rac1 wt modul: 95.0
